The values below come from paper PMC5540273 (PLoS ONE, 2017).
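Further: KINOMEscan kinase panel screen.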

This assay concerns DAPK2. As to conditions: concentration: 1 μM, replicates: in singlicate; n = 1.
Turning to `Cc1ccc(C)c(NC(=O)NC2CCN(c3ccnc(Nc4ccc(F)cc4)n3)C2)c1` (stereo not shown) [GSK1379720], the “%Inh” value was found to be 0%.

With `Cl.Cl.NCC(NC(=O)c1cc(-c2ccccc2)c(-c2ccnc3[nH]ccc23)s1)c1ccccc1` (stereo not shown) [GSK1321561], the “%Inh” value was determined as 3%.

On to `CN(C)Cc1ccc(-c2ccc3c(Nc4ccc(Oc5ccccn5)cc4)ccnc3c2)o1` [GW567148], for which the “%Inh” value was determined as 0%.

Regarding `COc1cccc(C(=O)Nc2cccc(Oc3ccc4nc(NC(=O)C5CC5)cn4n3)c2)c1`, the “%Inh” value is listed as 4%.

For the compound `CNC(=O)c1ccccc1Nc1nc(Nc2ccc(N3CCOCC3)cc2)ncc1Cl.Cl` [GSK1576028], the “%Inh” value is 69%.

In the case of `C[C@@H]1CC[C@@H](C(=O)Nc2ccccc2)CN1c1cc(-c2ccc3c(N)n[nH]c3c2)nc(N)n1` [GSK2286062], the “%Inh” value is 23%.

For `Cn1cc(-c2ccc3c(c2)CCN3C(=O)Cc2cccc(Cl)c2)c2c(N)ncnc21` [GSK2606590], the “%Inh” value was found to be 5%.

On to `FC(F)(F)c1ccc(/C=C/c2cncnc2Nc2ccc3[nH]c(Cc4ccccc4)nc3c2)cc1` [GW709199], for which the “%Inh” value is reported as 0%.

Take `COc1cccc(NC(=O)NC2CCN(c3ccnc(Nc4cc(OC)c(OC)c(OC)c4)n3)C2)c1` (stereo not shown) [GSK1379763]: the “%Inh” value was 0%.

In the case of `Fc1ccc(-c2ncn(C3CCNCC3)c2-c2ccnc(Oc3ccc(-c4ccccc4)cc3)n2)cc1` [SB-245391], the “%Inh” value came to 5%.

With `Oc1cc(Nc2ccnc3cc(I)ccc23)ccc1F` [GW552771], the “%Inh” value is 0%.

Regarding `COC(=O)Nc1nc2ccc(Oc3ccc(NC(=O)Nc4cc(C(F)(F)F)ccc4F)cc3)cc2n1C.Cl` [GW692089], the “%Inh” value came to 0%.

Turning to `CC(=O)N1CCN(c2ccc(Nc3nccc(-c4sc(C(C)C)nc4-c4cccc(NS(=O)(=O)c5cccc(Cl)c5)c4)n3)cn2)CC1` [GSK1660437], the “%Inh” value is given as 0%.

Consider `Cl.Cl.NCC(C(=O)Nc1cc(Br)c(-c2ccnc3[nH]ccc23)s1)c1ccccc1` (stereo not shown) [GSK1269851], for which the “%Inh” value was found to be 0%.

Turning to `CC(C)(C)c1ccc2nccc(Nc3cccc(O)c3)c2c1` [GW856795], the “%Inh” value is recorded as 0%.

On to `NCCCC(NC(=O)c1cc(Br)c(-c2ccnc3[nH]ccc23)s1)c1ccccc1.O=C(O)C(F)(F)F.O=C(O)C(F)(F)F` (stereo not shown) [GSK1287544], for which the “%Inh” value is given as 0%.

Take `Cl.c1ccc(-c2ccc3c(Nc4ccc5[nH]ncc5c4)ccnc3c2)nc1` [GW440137]: the “%Inh” value is reported as 0%.

Consider `c1ccc(Oc2ccc(Nc3ccnc4cc(-c5ccc(CNCCN6CCOCC6)o5)ccc34)cc2)nc1` [GW567145], for which the “%Inh” value is reported as 2%.

`O=C(Nc1cccc(Oc2ccc3nc(NC(=O)C4CC4)cn3n2)c1)c1ccccc1C(F)(F)F`: the “%Inh” value stood at 5%.

On to `CC(C)c1nc(-c2cccc(NS(=O)(=O)c3c(F)cccc3F)c2F)c(-c2ccnc(Nc3ccc(N4CCOCC4)nc3)n2)s1` [GSK2008607], for which the “%Inh” value worked out at 1%.

In the case of `Nc1ncc(-c2cccnc2)c2scc(-c3ccc4c(c3)CCN4C(=O)Cc3ccccc3)c12` [GSK683281], the “%Inh” value is on record as 0%.

`Cn1cc(-c2ccc3c(c2)CCN3C(=O)Cc2cccc(F)c2)c2c(N)ncnc21` [GSK2603358]: the “%Inh” value was 0%.

Take `Cl.NC(=O)c1cccc(Nc2nccc(Nc3ccc(Oc4c(Cl)cccc4Cl)c(Cl)c3)n2)c1` [GW659009]: the “%Inh” value turned out to be 8%.

Regarding `COCCOCCOc1cc2ncc3c4ccc(C#N)cc4[nH]c3c2cc1OC`, the “%Inh” value came to 7%.

Take `COc1cccc(-c2ccc3c(NC(=O)C4CC4)n[nH]c3n2)c1` [SB-710903]: the “%Inh” value came to 0%.

Take `Nc1ncc(-c2ccc3nccc(-c4ccncc4)c3c2)cc1S(=O)(=O)N1CCOCC1` [GSK1627798]: the “%Inh” value was determined as 2%.

In the case of `Cc1ccc(C(=O)N2CC[C@@H](O)C2)cc1-n1c(C)cc(OCc2ccc(F)cc2F)c(Br)c1=O`, the “%Inh” value is 0%.

Turning to `O=C(O)C(F)(F)F.O=C(O)C(F)(F)F.O=c1[nH]ccc2nc(N[C@@H]3CCCNC3)nc(Nc3ccc(S(=O)(=O)N4CCOCC4)cc3)c12` [GSK2177277], the “%Inh” value came out at 98.1%.

On to `COc1cc(Nc2nccc(-c3c(-c4cccc(NC(=O)c5c(F)cccc5F)c4)nn4ncccc34)n2)cc(OC)c1OC` [GSK327238], for which the “%Inh” value is 0%.

Take `COc1cccc(C2=C(Nc3ccc(Cl)c(C(=O)O)c3)C(=O)NC2=O)c1` [SB-390769]: the “%Inh” value is 0%.

`Cc1ccc(C(=O)Nc2ccc(Nc3ccnc4cc(-c5nccs5)ccc34)cc2O)cc1.Cl` [GW494702]: the “%Inh” value was 0%.

For `CCn1c(-c2nonc2N)nc2c(C#CC(C)(C)O)nc(OC[C@H](N)c3ccccc3)cc21` [GSK943949], the “%Inh” value was found to be 3%.

Turning to `COC(=O)Nc1nc2cc(Oc3ccc(NC(=O)Nc4cc(C(F)(F)F)ccc4F)cn3)ccc2[nH]1.Cl.Cl` [GW681170], the “%Inh” value amounted to 0%.

For the compound `Cl.Cl.NCC(NCc1ccc(-c2ccnc3[nH]ccc23)s1)c1ccccc1` (stereo not shown) [GSK1321565], the “%Inh” value was found to be 32%.

With `O=c1[nH]cc(-c2ccc(N3CCOCC3)cc2)c2sc(-c3cn[nH]c3)cc12` [GSK2276055], the “%Inh” value is recorded as 19%.

In the case of `c1ccc(-c2cnc3nccnn23)cc1` [AH20685], the “%Inh” value is 0%.

Regarding `COc1cc(Nc2nccc(-c3c(-c4cccc(NC(=O)c5c(F)cccc5F)c4)nn4ccccc34)n2)cc(OC)c1OC` [GSK323521], the “%Inh” value came to 22%.
